Reference: PubChem BioAssay (NCATS)
“And” between values parts separate entries of the source, which are not always exact repeats. Equal values may be shown once. Records with an inconclusive call do not appear. The source holds several records for some structures; these can differ, active in one and inactive in another. The source made the active and inactive calls. Unless noted, calls come from the whole dose curve; as a rule, active = well fitted curve in either direction with a large enough effect (not every such curve was filed as active); inconclusive = small, poorly fitted or top-dose-only effect, or another doubt; inactive = flat fitted curve, though single readings scatter.

How the values were obtained:
[1] = AP1 Signaling Pathway (AID 357); details: ME-180 AP-1-bla reporter, EGF-induced, beta-lactamase ratio, 5 h;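 note: ME-180 reporter cells stimulated with EGF at its EC50 level; % is set by controls: 0 for no effect and ±100 for the full control effect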
Method in brief: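 Read-out was the 460nm/530nm emission ratio (excitation 405nm) after CCF4 loading for 2.5 hours at room temperature. Cells carried an AP-1-driven beta-lactamase reporter, were stimulated with EC50 EGF plus compound for 5 hours, and AC50 values came from titrations.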

[2] = target: Cytochrome P450 1A2 (Homo sapiens) (UniProt P05177); test: p450-cyp1a2 (AID 410; calls by dose curve; note: potency is the fitted concentration of half-maximal effect;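 for activity change, negative = inhibition: -100% = full effect of reference inhibitor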)
Method in brief: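 Human CYP1A2 (20nM) demethylated Luciferin-ME at its Km (100uM) in 100mM KPO4. After 10 min compound preincubation, NADPH regeneration ran the reaction 60 min at room temperature. Luciferin was read by luminescence, normalized to 57 uM furafylline.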

[3] = NFAT Signaling Pathway (AID 444); details: Jurkat NFAT-bla M1, carbachol, beta-lactamase ratio, 5 h;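 note: carbachol stimulus at about its EC50 of 1 µM final; % is set by controls: 0 for no effect and ±100 for the full control effect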
Method in brief: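 Jurkat cells carrying an NFAT-driven β-lactamase reporter and co-transfected muscarinic M1 receptor were treated with compound plus carbachol (1 uM final, an EC50 level) for 5 h at 37 °C. CCF4 loading followed for 1 h at RT; 460/530 nm ratio gave %activity.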

[4] = Stat Signaling Pathway (AID 446); details: ME-180 SIE beta-lactamase reporter, IL-6 stimulated, 5 h;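 note: ME-180 cervical cancer cells given 40 pM IL-6 alongside compound; SIE-controlled beta-lactamase reporter measured as 460/530 nm FRET emission ratio; % is set by controls: 0 for no effect and ±100 for the full control effect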
Method in brief: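 Screening format detects activators and inhibitors alike: ME-180 SIE-bla cells stimulated at 40 pM IL-6 for 5 hrs with compound, then dual-emission beta-lactamase read at 405 nm excitation.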

[5] = target: Glucocorticoid receptor (Homo sapiens) (UniProt P04150); test: GR-GFP Redistribution (AID 450;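 active = compounds whose dose series gives a full or clear partial fitted curve of increased nuclear translocation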; note: potency is the fitted concentration of half-maximal effect); details: U2OS GR-GFP nuclear translocation, laser cytometry, 2 h
[6] = target: Glucocorticoid receptor (Homo sapiens) (UniProt P04150); test: GR-EFC Redistribution (AID 451; calls by dose curve; note: potency is the fitted concentration of half-maximal effect); details: CHO-K1 GR-EFC translocation, beta-gal luminescence, 2 h
Method in brief: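 CHO-K1 cells stably expressing nuclear-localized β-gal enzyme acceptor and GR fused C-terminally to the enzyme donor fragment; ligand-driven nuclear translocation restores β-gal by complementation. Compounds titrated up to 46 uM final, 2 h at 37 °C; luminescence read.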

[7] = target: Mitogen-activated protein kinase 10 (Mus musculus) (UniProt Q61831); test: JNK3 AlphaScreen Assay (AID 530);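 note: kinase came from lysate of stimulated human HepG2 cells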; note: potency is the fitted concentration of half-maximal effect
Method in brief: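 JNK3 came from HepG2 lysates pre-activated with IL-1beta and TNF-alpha and phosphorylated biotinylated GST-cJun (1-79) at 10 uM ATP, pH 7.6, room temperature. Compounds were titrated. AlphaScreen signal used anti-phospho-cJun (Ser73) antibody.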

[8] = target: 3',5'-cyclic-AMP phosphodiesterase 4B (Homo sapiens) (UniProt Q07343); test: qHTS Assay for Inhibitors of PDE-IV (AID 607; active = well fitted activation curve with a large enough effect in the main read-out, with a control signal flat, not every such curve was filed as active; note: % of control where 0% means no effect)
Method in brief: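 The readout is membrane depolarisation from a cAMP-sensing CNG channel, detected with a potential dye at ex 535/em 590. Cells were HEK293-derived (endogenous PDE-IV) at 1000 cells/well, titrated up to 22.9 uM final.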

[9] = qHTS Assay for Lipid Storage Modulators (AID 1519; calls by dose curve); details: Drosophila S3 cells, BODIPY lipid droplet/cell ratio, laser cytometry, cells loaded with oleic acid; for activity change, negative = inhibition: at 25.7 µM (top of the series)
Method in brief: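 Cells seeded at 5,000 per well were treated with compounds over a concentration series and loaded with oleic acid (400 uM, as added). Lipid droplet fluorescence (488 nm excitation, 500-530 nm channel) was read by laser-scanning cytometry and normalized to 20 uM Triacsin C.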

[10] = target: ATP-dependent 6-phosphofructokinase (Trypanosoma brucei brucei) (UniProt O15648); test: qHTS Assay to Find Inhibitors of T. brucei phosphofructokinase: hit validation (AID 492961; active = well fitted curve in the direction sought with a large enough effect; an effect the other way counts as inactive or inconclusive;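 note: luminescence reports ADP formed as PFK phosphorylates fructose-6-phosphate with ATP; % is set by controls: 0 for no effect and ±100 for the full control effect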)
Method in brief: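 PFK 1.25 nM, F6P 0.5 mM, ATP 0.1 mM, MgCl2 5 mM, 0.1 M TEA pH 8.0, Tween20 0.01%, BSA 0.1%; 45 min RT. ADP-Glo two-step detection, luminescence. qHTS titration; curve fitting with curve-class categorization.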

[11] = target: Luciferin 4-monooxygenase (Photinus pyralis) (UniProt P08659); test: Biochemical firefly luciferase enzyme assay for NPC (AID 624030; active = well fitted curve in the direction sought with a large enough effect; an effect the other way counts as inactive or inconclusive;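 note: purified P. pyralis luciferase at 10 nM with luciferin and ATP substrate; 0% = DMSO and -100% = full luciferase inhibition by PTC124 control; nearly all actives have a fitted effect of over 70% in size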)
Method in brief: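 Counter-screen for direct inhibition of the luciferase enzyme by approved-drug library compounds, run at 10 nM enzyme in 50 mM Tris acetate (final). Luminescence was read within 5 min of enzyme-buffer addition and normalized to PTC124 versus DMSO (0%).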

[12] = qHTS profiling for inhibitors of Plasmodium falciparum proliferation (AID 504749; active = well fitted curve in the direction sought with a large enough effect; an effect the other way counts as inactive or inconclusive;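 note: 0% = DMSO vehicle and full inhibition = artemisinin control; nearly all actives have a fitted effect of over 60% in size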); details: P. falciparum in erythrocytes, SYBR Green DNA, 72 h
Method in brief: (§1)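 P. falciparum-infected erythrocytes (0.3% parasitemia, 2.5% hematocrit final) were exposed to compounds for 72 h at 37 C in 5% CO2, then lysed with SYBR Green buffer overnight at room temperature; parasite DNA fluorescence was normalized to artemisinin and DMSO controls.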

AS120 = test: as above; details: P. falciparum in erythrocytes, SYBR Green DNA, 72 h; series mostly up to 28.7 µM
Method in brief: as §1

CP238 = test: as above; details: P. falciparum in erythrocytes, SYBR Green DNA, 72 h; series mostly up to 12.8 µM
Method in brief: as §1

CP250 = test: as above; details: P. falciparum in erythrocytes, SYBR Green DNA, 72 h; series mostly up to 12.8 µM
Method in brief: as §1

CP262 = test: as above; details: P. falciparum in erythrocytes, SYBR Green DNA, 72 h; series mostly up to 12.8 µM
Method in brief: as §1

CP265 = test: as above; details: P. falciparum in erythrocytes, SYBR Green DNA, 72 h; series mostly up to 12.8 µM
Method in brief: as §1

FAB9 = test: as above; details: P. falciparum in erythrocytes, SYBR Green DNA, 72 h; series mostly up to 12.8 µM
Method in brief: as §1

[13] = target: alpha-glucosidase (Oryza sativa, rice) (UniProt Q653V4); test: Counterscreen for Glucocerebrosidase Inhibitors: qHTS Assay for Rice alpha-Glucosidase at pH 5.0 (AID 997; active = well fitted curve in the direction sought with a large enough effect; an effect the other way counts as inactive or inconclusive;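 note: 0% = full activity with enzyme and -100% = basal without enzyme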)
Method in brief: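 Rice alpha-glucosidase (4 nM final) with 400 uM 4-methylumbelliferyl-alpha-D-glucopyranoside in citrate buffer pH 5.0, 20 min at room temperature, stopped at pH 10; fluorescence 365/440 nm, compounds 0.7 nM–77 uM, AC50 from Hill fits.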

[14] = target: Ubiquitin carboxyl-terminal hydrolase 1 (Homo sapiens) (UniProt O94782); test: Inhibitors of USP1/UAF1: Pilot qHTS (AID 504865; active = well fitted curve in the direction sought with a large enough effect; an effect the other way counts as inactive or inconclusive;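 note: rhodamine fluorescence freed from ubiquitin-rhodamine substrate followed over time; top concentration of the series differs between compounds; % is set by controls: 0 for no effect and ±100 for the full control effect; nearly all actives have a fitted effect of over 35% in size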)
Method in brief: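 Enzyme-free wells gave the negative control, while test wells held 1nM USP1/UAF1 preincubated with compound for 15 min at room temperature. Ub-Rho at 150nM final started the reaction, and fluorescence at 480/540 nm was recorded kinetically.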

[15] = at 7.69 µM (top of the series) unless noted
[16] = measured here: cell count channel max response
[17] = measured here: lipid channel max response

Glucocorticoid receptor (Homo sapiens), sequence (P04150 whole entry, looked up, the tested form may be a part): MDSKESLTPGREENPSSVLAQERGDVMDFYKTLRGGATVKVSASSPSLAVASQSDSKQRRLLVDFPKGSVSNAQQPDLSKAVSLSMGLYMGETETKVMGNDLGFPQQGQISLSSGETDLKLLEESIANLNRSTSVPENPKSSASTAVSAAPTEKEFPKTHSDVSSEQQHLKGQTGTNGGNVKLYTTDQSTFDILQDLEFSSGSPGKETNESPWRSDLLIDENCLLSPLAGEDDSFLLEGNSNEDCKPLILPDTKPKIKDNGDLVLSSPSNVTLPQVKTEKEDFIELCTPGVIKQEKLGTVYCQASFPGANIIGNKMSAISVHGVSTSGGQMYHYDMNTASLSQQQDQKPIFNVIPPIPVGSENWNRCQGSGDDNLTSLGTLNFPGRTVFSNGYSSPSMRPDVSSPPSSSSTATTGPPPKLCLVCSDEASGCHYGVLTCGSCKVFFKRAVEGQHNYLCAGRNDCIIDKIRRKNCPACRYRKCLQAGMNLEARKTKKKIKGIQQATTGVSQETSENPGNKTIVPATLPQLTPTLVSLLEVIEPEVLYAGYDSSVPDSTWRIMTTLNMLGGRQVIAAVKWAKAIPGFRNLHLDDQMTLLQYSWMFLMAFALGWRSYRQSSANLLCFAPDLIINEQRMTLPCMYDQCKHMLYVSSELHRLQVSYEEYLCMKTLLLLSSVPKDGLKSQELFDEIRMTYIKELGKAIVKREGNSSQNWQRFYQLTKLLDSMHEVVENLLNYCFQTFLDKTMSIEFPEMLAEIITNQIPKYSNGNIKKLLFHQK
Ubiquitin carboxyl-terminal hydrolase 1 (Homo sapiens), sequence (O94782 whole entry, looked up): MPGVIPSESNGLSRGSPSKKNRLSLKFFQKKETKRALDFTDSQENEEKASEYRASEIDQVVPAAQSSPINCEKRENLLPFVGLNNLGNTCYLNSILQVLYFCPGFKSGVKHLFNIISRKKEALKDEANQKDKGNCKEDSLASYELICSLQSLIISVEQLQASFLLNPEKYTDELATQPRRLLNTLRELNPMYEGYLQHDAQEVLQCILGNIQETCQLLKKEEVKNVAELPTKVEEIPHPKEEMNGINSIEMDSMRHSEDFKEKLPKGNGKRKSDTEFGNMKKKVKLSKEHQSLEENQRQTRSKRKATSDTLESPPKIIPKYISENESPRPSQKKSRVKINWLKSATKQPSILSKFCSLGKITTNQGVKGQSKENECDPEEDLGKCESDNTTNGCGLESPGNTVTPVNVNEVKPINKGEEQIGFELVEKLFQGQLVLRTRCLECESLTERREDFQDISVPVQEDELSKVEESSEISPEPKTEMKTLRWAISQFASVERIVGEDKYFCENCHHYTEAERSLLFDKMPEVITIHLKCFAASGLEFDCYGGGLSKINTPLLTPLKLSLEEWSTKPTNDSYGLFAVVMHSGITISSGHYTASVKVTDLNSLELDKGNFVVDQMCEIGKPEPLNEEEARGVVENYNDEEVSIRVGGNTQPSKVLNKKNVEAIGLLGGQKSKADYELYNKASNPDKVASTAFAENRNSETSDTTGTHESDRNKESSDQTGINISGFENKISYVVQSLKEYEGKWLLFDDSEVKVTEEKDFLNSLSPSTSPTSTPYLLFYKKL
Cytochrome P450 1A2 (Homo sapiens), sequence (P05177 whole entry, looked up): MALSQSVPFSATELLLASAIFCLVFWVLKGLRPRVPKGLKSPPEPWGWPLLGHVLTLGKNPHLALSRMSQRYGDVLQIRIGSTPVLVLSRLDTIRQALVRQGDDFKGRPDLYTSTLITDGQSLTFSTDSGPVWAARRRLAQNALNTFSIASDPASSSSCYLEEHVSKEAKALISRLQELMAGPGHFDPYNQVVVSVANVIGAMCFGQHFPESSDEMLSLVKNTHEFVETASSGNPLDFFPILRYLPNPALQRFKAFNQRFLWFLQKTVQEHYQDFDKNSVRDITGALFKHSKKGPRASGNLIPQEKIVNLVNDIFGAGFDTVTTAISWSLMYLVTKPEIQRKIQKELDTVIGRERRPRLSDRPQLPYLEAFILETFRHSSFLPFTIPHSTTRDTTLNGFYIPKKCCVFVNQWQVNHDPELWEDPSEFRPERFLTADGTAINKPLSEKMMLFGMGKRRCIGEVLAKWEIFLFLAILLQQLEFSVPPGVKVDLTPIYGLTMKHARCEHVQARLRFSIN
3',5'-cyclic-AMP phosphodiesterase 4B (Homo sapiens), sequence (Q07343 whole entry, looked up): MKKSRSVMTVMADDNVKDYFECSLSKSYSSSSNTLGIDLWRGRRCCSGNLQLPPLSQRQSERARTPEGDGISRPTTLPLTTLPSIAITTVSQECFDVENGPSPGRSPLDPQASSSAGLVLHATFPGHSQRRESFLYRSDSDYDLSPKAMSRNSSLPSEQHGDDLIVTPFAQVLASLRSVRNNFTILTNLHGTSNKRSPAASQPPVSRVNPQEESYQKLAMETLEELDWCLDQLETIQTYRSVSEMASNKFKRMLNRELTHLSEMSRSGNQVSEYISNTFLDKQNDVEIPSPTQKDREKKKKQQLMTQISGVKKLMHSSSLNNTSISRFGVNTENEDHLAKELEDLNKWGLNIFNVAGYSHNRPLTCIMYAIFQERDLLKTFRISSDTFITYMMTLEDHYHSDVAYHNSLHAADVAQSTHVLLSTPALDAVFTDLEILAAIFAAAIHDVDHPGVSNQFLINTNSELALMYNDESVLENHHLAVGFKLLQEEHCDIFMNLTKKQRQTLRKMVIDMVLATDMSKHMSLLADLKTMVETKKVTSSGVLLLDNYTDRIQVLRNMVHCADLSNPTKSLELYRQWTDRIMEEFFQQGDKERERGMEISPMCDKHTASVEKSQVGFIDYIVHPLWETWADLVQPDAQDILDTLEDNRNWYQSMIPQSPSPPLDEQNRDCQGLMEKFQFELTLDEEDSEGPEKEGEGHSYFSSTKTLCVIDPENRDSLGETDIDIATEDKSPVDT
Luciferin 4-monooxygenase (Photinus pyralis), sequence (P08659 whole entry, looked up): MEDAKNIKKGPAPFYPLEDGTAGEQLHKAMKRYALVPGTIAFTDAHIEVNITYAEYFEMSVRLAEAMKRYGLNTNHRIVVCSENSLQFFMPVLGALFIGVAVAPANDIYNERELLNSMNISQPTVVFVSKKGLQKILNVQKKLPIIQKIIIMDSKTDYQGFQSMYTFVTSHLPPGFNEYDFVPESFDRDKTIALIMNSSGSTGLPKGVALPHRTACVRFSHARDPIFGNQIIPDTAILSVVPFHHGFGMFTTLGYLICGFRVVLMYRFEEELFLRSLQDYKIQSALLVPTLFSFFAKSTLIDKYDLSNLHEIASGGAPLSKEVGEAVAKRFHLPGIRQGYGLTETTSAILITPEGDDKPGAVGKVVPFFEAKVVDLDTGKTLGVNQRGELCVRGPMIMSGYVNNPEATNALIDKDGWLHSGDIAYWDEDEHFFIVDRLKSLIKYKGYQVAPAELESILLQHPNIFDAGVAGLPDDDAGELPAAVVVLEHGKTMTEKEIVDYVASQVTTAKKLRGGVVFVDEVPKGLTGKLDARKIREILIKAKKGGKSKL
ATP-dependent 6-phosphofructokinase (Trypanosoma brucei brucei), sequence (O15648 whole entry, looked up): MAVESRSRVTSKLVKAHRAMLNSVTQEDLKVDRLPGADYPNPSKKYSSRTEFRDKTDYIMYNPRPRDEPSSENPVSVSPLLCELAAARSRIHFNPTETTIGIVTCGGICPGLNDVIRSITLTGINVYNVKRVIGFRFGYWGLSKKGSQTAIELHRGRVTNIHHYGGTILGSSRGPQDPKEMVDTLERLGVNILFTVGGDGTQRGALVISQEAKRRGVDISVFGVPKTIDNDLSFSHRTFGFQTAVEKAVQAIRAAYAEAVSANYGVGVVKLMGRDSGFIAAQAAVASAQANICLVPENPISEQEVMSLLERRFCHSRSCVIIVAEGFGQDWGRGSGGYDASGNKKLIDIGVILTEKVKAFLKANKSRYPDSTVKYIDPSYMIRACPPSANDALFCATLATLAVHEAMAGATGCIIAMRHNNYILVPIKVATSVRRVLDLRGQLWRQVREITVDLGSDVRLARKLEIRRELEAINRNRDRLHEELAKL

## CCN[C@@H]1C[C@H](C)S(=O)(=O)c2sc(S(N)(=O)=O)cc21
[1]; [15]
  activity change, negative = inhibition: -11.2% [at 17.2 µM] (inactive)
[2]
  Potency: inactive
[3]; [15]
  activity change, negative = inhibition: -16.8% [at 17.2 µM] (inactive)
[4]; [15]
  activity, negative = inhibition: -13.1% [at 17.2 µM] (inactive)
[5]
  Potency: > 20.6 µM (inactive)
[6]
  Potency: > 20.6 µM (inactive)
[7]
  Potency: inactive
[8]
  Potency: inactive
[9]
  activity change, negative = inhibition: -5.41% (inactive)
[9]; [16]
  max response: -1.77%
[9]; [17]
  max response: -5.35%
[10]
  outcome: inactive
[11]
  outcome: inactive
[12]; at 28.7 µM (top of the series), parasite line A
  activity, negative = inhibition: 7.35% (inactive)
[12]; at 28.7 µM (top of the series), parasite line B
  activity, negative = inhibition: 9.64% (inactive)
AS120
  Potency: inactive
CP238
  Potency: inactive
CP250
  Potency: inactive
CP262
  Potency: inactive
CP265
  Potency: inactive
FAB9
  Potency: inactive

## CN1CCc2cccc3c2[C@@H]1Cc1ccc(O)c(O)c1-3
[1]; at 17.2 µM (top of the series)
  activity change, negative = inhibition: -20.2% (inactive)
[1]; at 38 µM (top of the series)
  activity change, negative = inhibition: -26.6% (inactive)
[3]; at 17.2 µM (top of the series)
  activity change, negative = inhibition: -6.25% (inactive)
[3]; at 38 µM (top of the series)
  activity change, negative = inhibition: -15.4% (inactive)
[4]; at 17.2 µM (top of the series)
  activity, negative = inhibition: 1.07% (inactive)
[4]; at 38 µM (top of the series)
  activity, negative = inhibition: -10.2% (inactive)
[5]
  Potency: > 46 µM (inactive) and > 20.6 µM (inactive)
[6]
  Potency: > 46 µM (inactive) and > 20.6 µM (inactive)
[7]
  Potency: inactive and 15.8 µM (active)
[8]
  Potency: inactive
[13]
  outcome: inactive
[9]
  activity change, negative = inhibition: 2.32% (inactive)
[9]; [16]
  max response: 2.96%
[9]; [17]
  max response: 6.43%
[14]
  Potency: inactive

## C=CCc1ccccc1OC[C@H](O)CNC(C)C
[1]; at 17.2 µM (top of the series)
  activity change, negative = inhibition: 12.5% (inactive)
[1]; at 38 µM (top of the series)
  activity change, negative = inhibition: 11.9% (inactive)
[2]
  Potency: 7.94 µM (active) and 3.16 µM (active)
[3]; at 17.2 µM (top of the series)
  activity change, negative = inhibition: -2.1% (inactive)
[3]; at 38 µM (top of the series)
  activity change, negative = inhibition: -5.09% (inactive)
[4]; [15]
  activity, negative = inhibition: 5.89% [at 17.2 µM] (inactive)
[7]
  Potency: inactive
[8]
  Potency: inactive
[13]
  outcome: inactive
[9]
  activity change, negative = inhibition: 0.0029% (inactive)
[9]; [16]
  max response: -4%
[9]; [17]
  max response: -3.45%
[14]
  Potency: inactive

## C[C@@]12CCC(=O)C=C1CC[C@H]1[C@H]3CC[C@](O)(C(=O)CO)[C@]3(C)CC(=O)[C@@H]12
[1]; at 17.2 µM (top of the series)
  activity change, negative = inhibition: 11.7% (inactive)
[1]; at 38 µM (top of the series)
  activity change, negative = inhibition: -1.21% (inactive)
[3]; at 17.2 µM (top of the series)
  activity change, negative = inhibition: -13.1% (inactive)
[3]; at 38 µM (top of the series)
  activity change, negative = inhibition: -9.72% (inactive)
[4]; at 17.2 µM (top of the series)
  activity, negative = inhibition: 8.63% (inactive)
[4]; at 38 µM (top of the series)
  activity, negative = inhibition: -7% (inactive)
[5]
  Potency: 0.431 µM (active)
[6]
  Potency: > 46 µM (inactive) and > 20.6 µM (inactive)
[8]
  Potency: inactive
[9]
  activity change, negative = inhibition: -1.59% (inactive)
[9]; [16]
  max response: -0.115%
[9]; [17]
  max response: -3.69%
[14]
  Potency: inactive

## NC(=O)OC[C@H](O)COc1ccc(Cl)cc1
[1]; [15]
  activity change, negative = inhibition: -4.9% [at 17.2 µM] (inactive)
[2]
  Potency: 10 µM (active)
[3]; [15]
  activity change, negative = inhibition: -9.21% [at 17.2 µM] (inactive)
[4]; [15]
  activity, negative = inhibition: 14.1% [at 17.2 µM] (inactive)
[5]
  Potency: > 20.6 µM (inactive)
[6]
  Potency: > 20.6 µM (inactive)
[7]
  Potency: inactive
[8]
  Potency: inactive
[9]
  activity change, negative = inhibition: -1.93% (inactive)
[9]; [16]
  max response: 14%
[9]; [17]
  max response: 12%
[10]
  outcome: inactive
[11]
  outcome: inactive
[12]; at 12.8 µM (top of the series), parasite line A
  activity, negative = inhibition: -2.39% (inactive)
[12]; at 12.8 µM (top of the series), parasite line B
  activity, negative = inhibition: -7.73% (inactive)
AS120
  Potency: inactive
CP238
  Potency: inactive
CP250
  Potency: inactive
CP262
  Potency: inactive
CP265
  Potency: inactive
FAB9
  Potency: inactive
